Data as given in PubChem BioAssay (NCI).
This is part of a sample that, as a whole, favours compounds with a hit. Of some 83,000 tested, about 20% had one in any assay.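 Values shown are percent growth following 48 h exposure of cells in 96-well plates to a single concentration of compound; below 10 was considered active.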 A number with no mark means an inactive call. Active and inactive are the calls of the source.

Experiments:
Assay in all cases: NCI-60 one-dose screen, 48 h (100 = growth as untreated, 0 = no growth, -100 = all killed)
Conditions in all cases: 10 µM unless noted
HCT-15 colon = tested on: HCT-15 colon
HT29 colon = tested on: HT29 colon
SNB-75 CNS = tested on: SNB-75 CNS
SNB-19 CNS = tested on: SNB-19 CNS
U251 CNS = tested on: U251 CNS
PC-3 prostate = tested on: PC-3 prostate
SK-MEL-5 melanoma = tested on: SK-MEL-5 melanoma
LOX IMVI melanoma = tested on: LOX IMVI melanoma
SK-MEL-28 melanoma = tested on: SK-MEL-28 melanoma
SK-MEL-2 melanoma = tested on: SK-MEL-2 melanoma
EKVX NSCLC = tested on: EKVX NSCLC
SN12C renal = tested on: SN12C renal
UO-31 renal = tested on: UO-31 renal
TK-10 renal = tested on: TK-10 renal
ACHN renal = tested on: ACHN renal
CAKI-1 renal = tested on: CAKI-1 renal
CCRF-CEM leukemia = tested on: CCRF-CEM leukemia
MOLT-4 leukemia = tested on: MOLT-4 leukemia
A498 renal = tested on: A498 renal
UACC-62 melanoma = tested on: UACC-62 melanoma

| Compound | growth (HCT-15 colon) | growth (HT29 colon) | growth (SNB-75 CNS) | growth (SNB-19 CNS) | growth (U251 CNS) | growth (PC-3 prostate) | growth (SK-MEL-5 melanoma) | growth (LOX IMVI melanoma) | growth (SK-MEL-28 melanoma) | growth (SK-MEL-2 melanoma) | growth (EKVX NSCLC) | growth (SN12C renal) | growth (UO-31 renal) | growth (TK-10 renal) | growth (ACHN renal) | growth (CAKI-1 renal) | growth (CCRF-CEM leukemia) | growth (MOLT-4 leukemia) | growth (A498 renal) | growth (UACC-62 melanoma) |
| --- | --- | --- | --- | --- | --- | --- | --- | --- | --- | --- | --- | --- | --- | --- | --- | --- | --- | --- | --- | --- |
| Cc1nn(-c2ccccc2)c(N2CCOCC2)c1/C=N/N=c1\sc2ccccc2n1C | 39.1% | 66.5% | 99.2% | 87.3% | 55.2% | 49% | 38.5% | 57.9% | 75.9% | 105% | 82.2% | 81.7% | 65.2% | 129% | 82.4% | 67.3% | 67.3% | 58.6% | – | – |
| CCCCCCOc1ccc(C(=N)N(CCCC)CCCC)c2ccccc12 | -82.1% (active) | -83.2% (active) | -98.9% (active) | -88.9% (active) | -77.7% (active) | -84.2% (active) | -99.3% (active) | -92.6% (active) | -94.3% (active) | -85.6% (active) | -75.4% (active) | -86.5% (active) | -93.9% (active) | -92.4% (active) | -92% (active) | -83.7% (active) | -12.8% (active) | -38.4% (active) | – | – |
| COc1ccncc1C#Cc1cncc(C(=O)Nc2ccc(CN3CCN(C)CC3)c(C(F)(F)F)c2)c1 | 16.9% | 15.2% | 65.7% | 70.1% | 62% | 42.4% | 34.2% | -6.87% (active) | 18.2% | -0.485% (active) | 38.4% | 17.7% | 11.7% | 50.6% | 13.2% | 15.4% | 12.3% | 22.5% | 28.9% | – |
| CN(C)C(=O)c1cc2cnc(Nc3ccc(-c4csc5c(=O)cc(N6CCOCC6)oc45)cc3)nc2n1C1CCCC1 | -11.4% (active) | -48.6% (active) | -65% (active) | 1.45% (active) | -7.84% (active) | -42% (active) | -98% (active) | -39.3% (active) | -55.9% (active) | -58.6% (active) | -19.5% (active) | 4.35% (active) | -5.39% (active) | -10% (active) | 1.06% (active) | -50.8% (active) | -14.4% (active) | -32% (active) | – | – |
| CCOc1cc(CNc2ccc(N3CCOCC3)c(C(=O)O)c2)ccc1OC | 96.4% | 98.1% | 108% | 94.6% | 103% | 98.9% | 99.8% | 99.5% | 100% | 98.7% | 96.9% | 94.2% | 98.1% | 94.7% | 108% | 102% | 106% | 104% | – | – |
| CCSc1ccc2c(c1)N(CCCN1CCN(C)CC1)c1ccccc1S2 | 2.48% (active) | -14.7% (active) | 28.3% | 68.8% | 36.2% | 51.9% | -98.7% (active) | -82.5% (active) | -85.2% (active) | 69% | 59.3% | 57.6% | 9.67% (active) | 55.6% | 43.5% | 50% | 27.9% | 18.5% | – | – |
| CO[C@@H]1[C@H](N(C)C(=O)c2ccccc2)C[C@@H]2O[C@]1(C)n1c3ccccc3c3c4c(c5c6ccccc6n2c5c31)C(=O)NC4=O | 25% | 42.8% | -14.8% (active) | 63.6% | 44.3% | 26.3% | 40% | 31.4% | 83.1% | 55.1% | 27.9% | 33.4% | -35.6% (active) | -20.3% (active) | 35.4% | -10.8% (active) | 44.5% | 32.8% | – | – |
| BrC(Br)(Br)c1cnc2ccccc2n1 | 31.7% | -65.1% (active) | 102% | 67.9% | 50.3% | 62.3% | 73.9% | 30.6% | 53.5% | 90.2% | 70.4% | 71.6% | -51.1% (active) | -57.9% (active) | -51.6% (active) | -29.7% (active) | 23.2% | – | – | – |
| CNC(=O)Nc1ccc(-c2nc(N3CCOCC3)nc3c2cnn3C2CCOCC2)cc1 | 8.73% (active) | 6.44% (active) | -37.9% (active) | 7.91% (active) | 4.14% (active) | 6.22% (active) | -47.7% (active) | 4.58% (active) | -14.1% (active) | -23.8% (active) | -24.3% (active) | 7.06% (active) | -23.5% (active) | -38% (active) | 4.27% (active) | -19.3% (active) | 23.8% | 11.9% | – | – |
| COc1cc(-c2nc3sccn3c2-c2ccnc(NCCNS(=O)(=O)c3ccc(F)cc3)n2)ccc1F | 13.2% | 10.8% | 52.7% | 35.7% | 17.5% | 6.16% (active) | -75.3% (active) | 4.75% (active) | 19.2% | -38.3% (active) | 23.6% | 15.1% | -11.1% (active) | 20.2% | 0.0766% (active) | 8.83% (active) | 2.47% (active) | -15.4% (active) | 22.5% | – |
| O=C(NCCN1CCOCC1)OCc1nc2nc(Cl)nc(N3CCOCC3)c2[nH]1 | 16.4% | 122% | 1.3% (active) | 36.2% | 19.7% | 24% | -29.7% (active) | 16.5% | 61.9% | 18.9% | 95.2% | 29.2% | 39.6% | 71% | 33.1% | 25.2% | 5.93% (active) | 19% | -8.24% (active) | – |
| CCCCCCCC(=O)Nc1nc2[nH]c(CN3CCN(Cc4cccc(I)c4)CC3)c(CN3CCN(Cc4cccc(I)c4)CC3)c2c(=O)[nH]1 | -91.5% (active) | -69.8% (active) | -73.2% (active) | -87.5% (active) | -94.6% (active) | -45.7% (active) | 2.56% (active) | – | -78.1% (active) | -34% (active) | -44.5% (active) | -87.3% (active) | -99.9% (active) | -91.9% (active) | – | – | 1.17% (active) | -36% (active) | 45.5% | -98.1% (active) |
| COc1ccc(CNCCN2C(=O)c3ccc4c5c(ccc(c35)C2=O)C(=O)N(CCNCc2ccc(OC)cc2)C4=O)cc1 | -68.1% (active) | -55.3% (active) | -95.7% (active) | -90.9% (active) | -91.8% (active) | -76% (active) | -99.6% (active) | -74.7% (active) | -96.2% (active) | -74.2% (active) | -69.3% (active) | -87.9% (active) | -76.6% (active) | -61.7% (active) | – | -53.8% (active) | -16.3% (active) | -36.1% (active) | – | – |
| CSc1nnc2c(=O)n(C)c(=O)n(C)c2n1 | 100% | 111% | 100% | 97.5% | 97.2% | 83.2% | 106% | 83.5% | 95.5% | -28.8% (active) | 111% | 96.1% | 88.9% | 99.9% | 98% | 110% | 88.3% | 106% | 88.7% | – |
| Cc1nc2sc(C(=O)Nc3ccccc3)c(N)c2cc1C(=O)c1ccc(C(F)(F)F)cc1 | 103% | 103% | 17.4% | 96.3% | 102% | 102% | 98.1% | 96.9% | 99.7% | 101% | 79.3% | 99.6% | 90.7% | 104% | 80% | 83.6% | 102% | 108% | 5.8% (active) | – |
| COc1cc(COC(=O)CCCCC[P+](c2ccccc2)(c2ccccc2)c2ccccc2)c(OC)c2c1OCO2 | 99.3% | 32.3% | 59.9% | 55.5% | 56.8% | 44.9% | 3.32% (active) | 35.6% | 51.4% | 68.4% | 73% | 51% | 91.4% | 75.6% | 98.5% | 72.7% | – | 93.3% | 52.5% | – |
| COc1cccc(CCC(=O)c2cc3c(N)c(C(=O)Nc4ccccc4)sc3nc2C)c1 | 17.5% | 16.7% | 9.14% (active) | 38.5% | 26.2% | 49.8% | 8.92% (active) | – | 42% | 42.3% | 45.4% | 35% | 34.8% | 70.9% | 56.3% | 28.4% | 29.7% | 22.2% | 9.88% (active) | – |
